DUSP3 inh: inhibitors of human VHR1 phosphatase (DUSP3); P51452; recombinant VHR phosphatase, pNPP absorbance; inhibition, % at 13.3 µM; hit rate 0.52% among 290,000; AID 1654; in the data active means inhibition above about 50%
CCHFV vOTU inh: blocks the CCHF virus ovarian tumor domain protease | CCHFV vOTU protease, Pep-AMC fluorescence | inhibition, % at 11.5 µM | hit rate 0.55% among 370,000 | AID 651958; in the data active means inhibition above about 30%; further: 0% = vehicle wells with enzyme and 100% = no enzyme wells
RecA intein inh: blocks M. tuberculosis RecA intein splicing | cell-free RecA intein splicing, fluorescence | inhibition, % (no concentration beside the values) | AID 2221 | hit rate 0.75% among 290,000; in the data active means inhibition above about 30%;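 further: 0% = vehicle wells and 100% = reference inhibitor control wells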
Target sequence (P9WHJ3 whole entry, looked up): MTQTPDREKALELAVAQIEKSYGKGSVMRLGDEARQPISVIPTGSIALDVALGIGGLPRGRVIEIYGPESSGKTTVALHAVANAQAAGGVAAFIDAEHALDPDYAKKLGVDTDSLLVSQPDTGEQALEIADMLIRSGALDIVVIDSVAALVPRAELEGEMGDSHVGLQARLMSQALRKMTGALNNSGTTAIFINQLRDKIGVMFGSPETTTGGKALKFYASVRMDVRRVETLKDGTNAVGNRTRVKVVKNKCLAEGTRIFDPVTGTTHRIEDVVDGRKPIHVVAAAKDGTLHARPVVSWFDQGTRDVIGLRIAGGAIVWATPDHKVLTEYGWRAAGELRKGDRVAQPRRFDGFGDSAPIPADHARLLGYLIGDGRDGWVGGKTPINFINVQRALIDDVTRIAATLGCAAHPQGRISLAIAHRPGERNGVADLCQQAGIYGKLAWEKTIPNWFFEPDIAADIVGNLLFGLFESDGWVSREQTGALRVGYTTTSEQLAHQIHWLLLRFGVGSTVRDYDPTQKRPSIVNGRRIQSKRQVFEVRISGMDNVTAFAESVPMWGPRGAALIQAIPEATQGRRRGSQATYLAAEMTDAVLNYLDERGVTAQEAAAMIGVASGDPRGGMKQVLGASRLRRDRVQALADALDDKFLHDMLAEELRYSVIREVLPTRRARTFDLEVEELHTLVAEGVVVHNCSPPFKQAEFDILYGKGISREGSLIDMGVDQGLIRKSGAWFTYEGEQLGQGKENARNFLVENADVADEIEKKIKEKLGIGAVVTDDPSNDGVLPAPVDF
SARS 3CLpro inh: SARS-CoV 3CLpro protease inhibition. P0C6X7. recombinant SARS-CoV 3CLpro, quenched FRET peptide cleavage. inhibition, % at 6 µM. hit rate 0.14% among 290,000. AID 1706; in the data active means inhibition above about 12%
* hit, by the source's call; . = no result shown. Only some compounds are listed: those with a hit (about 1.5% of all), similar ones and a draw of the others.

SMILES | DUSP3 inh | CCHFV vOTU inh | RecA intein inh | SARS 3CLpro inh
S=C1SCCCN1Cc1ccc(Cl)cc1 | . | -12.8 | . | .
COc1ccnc2c1c(=O)n(Cc1c(F)cccc1Cl)c(=O)n2C | 50.4* | -1.2 | -2.1 | -2.6
OC(c1ccc(F)cc1)c1nc(-c2ccoc2)cs1 (stereo not given) | . | -5.1 | . | .
Cc1c(Cl)cccc1-c1ccc(/C=N/n2cnnc2)o1 | 58.8* | 15.8 | 5.3 | -3.1
CC1(C)Cc2c(cnn2-c2ccc(F)cc2)C(NC(=O)CCC(F)(F)F)C1 (stereo not given) | 59.1* | -4.5 | 1.0 | -3.9
CCCOc1ccc(C2c3c(oc4cc(C)c(C)cc4c3=O)C(=O)N2CCCN(C)C)cc1 (stereo not given) | 25.2 | 9.9 | 1.1 | -1.1
O=C(c1cccnc1)N1CCc2ccccc2C1 | 50.8* | 9.2 | 1.4 | 0.7
CCOC(=O)CSc1nc2c(sc(=S)n2-c2ccccc2)c(=O)n1-c1ccc(OC)cc1OC | 52.6* | -5.7 | -19.4 | -4.5
Fc1cccc(Cl)c1Cn1ncc2ccccc21 | 53.0* | 1.9 | 1.8 | 2.0
CC(=O)Nc1ccc(C2=NN(C)C(=NCc3ccccc3)SC2)cc1 | 51.3* | 7.3 | 6.8 | -2.9
CN(Cc1ccc(F)cc1)C(=O)c1cccc2c1C(=O)N(Cc1cccnc1)C2 | . | 2.8 | . | .
CCc1ccc(C=NN2CCN(Cc3ccc(C)cc3C)CC2)cc1 | . | 2.6 | . | .
COc1ccc(SC[C@H](C)CN2CC[C@H](C(C)(C)C)CCC2=O)cc1 | . | 12.2 | . | .
COc1ccc(/C=C2\SC(=S)N(CCC(=O)Nc3ccc(C(=O)O)cc3)C2=O)cc1 | 51.7* | 2.6 | 19.0 | 1.3
Oc1c(Cl)cc(Cl)cc1Sc1cc(Cl)cc(Cl)c1O | -26.1 | . | 73.1* | 8.9
Cc1cccc(C(=O)OC(C)CN2C(C)CCCC2C)c1 (stereo not given) | . | 2.7 | 0.3 | 2.0
Nc1nc(CSc2nc3ccccc3s2)nc(N2CCOCC2)n1 | 53.0* | 14.0 | 7.8 | 3.2
COCc1ccc(CN2CCC(N3CCC(C(=O)N4CCCC4)CC3)CC2)o1 | 52.5* | 4.9 | -2.1 | 2.7
CC1CCCC(NC(=O)NC(=O)CCl)C1C (stereo not given) | 2.6 | 2.7 | 47.7* | 7.3
COc1ccccc1CCC(=O)NNC(=O)c1ccc(Br)cc1 | 14.4 | -1.6 | 1.7 | -0.9
CCOC(=O)c1sc(N2N=C(C)C(N=Nc3cccc(C)c3)C2=O)nc1C (stereo not given) | 55.2* | 3.2 | 1.2 | -0.9
O=c1c2ccccc2nc2c3ccccc3c(NCc3ccccn3)nn12 | 57.4* | -25.8 | -7.2 | 2.1
Cc1c(Cl)ccc2c1NC(=O)[C@]21N[C@@H](CCC(N)=O)[C@H]2C(=O)N(c3ccc(F)cc3)C(=O)[C@H]21 | 14.7 | 4.8 | 2.8 | -1.7
CCC(C)C(=O)Nc1nc(C)c(-c2csc(Nc3cc(OC)ccc3OC)n2)s1 (stereo not given) | 51.2* | 16.8 | 6.8 | 4.5
COc1ccc2nc(SCC(=O)NN)cc(C)c2c1 | 13.9 | -0.5 | 41.9* | -1.1
SMILES | DUSP3 inh | CCHFV vOTU inh | RecA intein inh | SARS 3CLpro inh
C/C(=N/N=C(\C)c1ccccc1O)c1ccccc1O | 23.6 | -4.1 | -9.8 | 0.8
O=C(/C=C/c1ccco1)NC(=S)Nc1ccccc1N1CCOCC1 | 6.2 | 8.7 | 1.4 | 3.1
NC(=O)C1(N2CCCCC2)CCN(C(=O)c2ccccc2)CC1 | 25.0 | -2.4 | -0.1 | -4.6
Cc1cc(NC(=O)CCC(=O)N(CC(=O)NCC2CCCO2)c2ccc(F)c(Cl)c2)no1 (stereo not given) | 5.1 | 8.6 | . | -5.0
CC1(C)Cc2c(sc3ncn4nnnc4c23)CO1 | 51.7* | . | . | .
COC(=O)C1=C(N)n2c(s/c(=C\c3cccnc3)c2=O)=C(C(=O)OC)C1c1cccnc1 (stereo not given) | -12.3 | . | -0.4 | 3.8
COc1ccccc1CNC(=O)NC1CCN(CC(=O)Nc2ccc3c(c2)OCCO3)CC1 | . | 8.1 | . | .
O=C(Cc1c(Cl)cccc1Cl)NCCc1ccc(Cl)cc1 | 14.1 | -11.5 | 4.3 | -1.0
CCOC(=O)C1CCN(C(=O)Nc2ccc3nc(-c4ccco4)c(-c4ccco4)nc3c2)CC1 | 56.0* | . | -238.5 | -3.9
COc1cc(C(=O)N/N=C/c2coc3ccc(Cl)cc3c2=O)ccc1O | 14.9 | -3.4 | 22.8 | 2.6
O=[N+]([O-])c1cc(S(=O)(=O)N2CCCC2)ccc1NN=C1CCCCC1 | 2.6 | 9.2 | -0.1 | -2.5
CN1CCC(N2CCN(C3CN(Cc4ccc(F)cc4)S(=O)(=O)C3)CC2)CC1 (stereo not given) | . | 17.3 | . | .
CC1=NN(c2ccccc2)C(=O)/C1=C/c1c(O)[nH]c(=O)[nH]c1=O | 1.7 | 17.7 | 42.9* | 3.1
Cn1c(=O)c2sccc2n2c(CCCC(=O)NCc3ccc(F)cc3)nnc12 | 59.7* | 5.5 | 3.0 | -0.3
Cc1cc(NC(=O)CN2C(=O)NC3(CCC(C)CC3)C2=O)no1 (stereo not given) | 51.3* | -9.4 | -7.4 | 0.7
CN(Cc1ccccc1)c1ccc(S(=O)(=O)N2CCC(C(=O)O)CC2)cc1[N+](=O)[O-] | 10.2 | 9.8 | 1.7 | 0.2
COc1cc(NS(=O)(=O)c2ccc(NC(=O)CSC3=NCCS3)cc2)nc(OC)n1 | 28.6 | . | 8.6 | 0.3
Cc1nc2scc(-c3cccs3)c2c(=O)[nH]1 | 54.7* | -0.6 | -1.5 | 2.6
CC(=O)Oc1ccc(/C=N/NS(=O)(=O)c2ccc(C)cc2)c(OC(C)=O)c1 | 53.9* | 1.8 | 4.3 | -2.1
O=C1NC(=O)N(Cc2cccs2)C(=O)/C1=C/c1ccc(N2CCOCC2)cc1 | 8.5 | 17.6 | 1.2 | 2.9
CN(C)c1nc(N(C)C)nc(N(C#N)CN2C(=O)c3ccccc3C2=O)n1 | 51.9* | . | -0.7 | 0.2
O=C(c1ccccc1F)N1CCN(c2ccccc2F)CC1 | 53.4* | -15.6 | . | 0.1
CC1(C)N=C(N)N=C(N)N1CCCCc1ccccc1 | . | -0.5 | . | .
CCCCCCCCN1C(=O)[C@@H](CC(=O)NCc2ccccc2)C[C@@]2(C(=O)OC)C1=C[C@H](C1CCCC1)O[C@@H]2C | . | 16.3 | . | .
COC(=O)CCCC1=CC2=C(c3ccccc3)C(=O)C(C)(OC(=O)C3CCCC3)C(=O)C2=CN1CCCCO (stereo not given) | 11.1 | 6.0 | 39.2* | .
SMILES | DUSP3 inh | CCHFV vOTU inh | RecA intein inh | SARS 3CLpro inh
CN(C)CCOc1ccc(/C(=C(/CCCl)c2ccccc2)c2ccccc2)cc1 | . | 16.0 | 32.6* | .
Cc1nn2c(-c3ccc(S(=O)(=O)N4CCN(C)CC4)o3)nnc2c2ccccc12 | -5.9 | -6.7 | -1.2 | 2.2
Cc1cc2c(NC3CCCCC3)ncnc2s1 | 19.3 | -6.5 | -0.6 | -3.6
CCC(C)NC(=O)Nc1ccccc1C (stereo not given) | 51.6* | 7.2 | -0.6 | 3.8
Cc1cc(C)c(NC(=O)COC(=O)C2CCN(c3ccc(C(F)(F)F)cn3)CC2)c(Cl)c1 | . | 17.1 | 0.6 | .
O=[N+]([O-])c1ccc(CP(=O)(c2ccccc2)c2ccccc2)cc1 | 55.5* | 6.9 | 3.8 | -4.8
COc1ccc(C(=O)Cn2nnc(-c3ccccc3NC(=O)c3ccco3)n2)cc1 | 8.4 | -12.1 | 0.5 | 1.2
O=c1[nH]c2ccccc2n1C1=CCCC1 | 13.9 | 8.2 | 0.8 | -2.0
